Measurements reported in PubChem BioAssay (EPA / NIEHS).
The source made the active and inactive calls. How the source made its calls: active means hit-call score of the fitted dose curve at least 0.9, where 1 is the maximum; inactive means score below 0.9.

Legend:
[1] = ATG_GRE_CIS: Attagene CIS-FACTORIAL HepG2 Assay for human Glucocorticoid Response Elements (GRE) (AID 2282947); settings: HepG2 GRE cis-reporter, Attagene multiplex mRNA; actives raise or lower the signal
How it was run: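 Transiently transfected HepG2 cells carrying GRE cis-reporter units (endogenous TF activity) dosed 24 h; reporter mRNA quantified by RT-PCR, 6-FAM labelling, HpaI digestion and capillary electrophoresis. Bidirectional fit versus DMSO baseline.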

[2] = ATG_ISRE_CIS: Attagene CIS-FACTORIAL HepG2 Assay for human Interferon Regulatory Factor 1 (IRF1) binding to an Interferon-Stimulated Response Element (ISRE) (AID 2282948); settings: HepG2 ISRE cis-reporter (Attagene), mRNA transcription readout; actives raise or lower the signal
How it was run: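 Quantitation relies on labelled RT-PCR fragments separated by capillary electrophoresis. Human HepG2 cells bearing cis-promoter reporter constructs were treated 24 h; DMSO served as baseline for bidirectional fitting.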

[3] = ATG_M_32_CIS: Attagene CIS-FACTORIAL HepG2 Assay for M32 Transcription Factor (Internal Marker) (AID 2282949); settings: HepG2 Attagene cis-factorial M32 reporter, mRNA; actives raise or lower the signal;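 further: background control marker of the multiplexed CIS panel rather than a real target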
How it was run: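 Fluorescent capillary electrophoresis peaks of HpaI-digested, FAM-labelled RT-PCR reporter products give the signal. Source: transiently transfected human liver HepG2 cells, 24 h after chemical dosing; bidirectional fitting against DMSO.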

[4] = ATG_M_06_CIS: Attagene CIS-FACTORIAL HepG2 Assay for M06 Transcription Factor (Internal Marker) (AID 2282950); settings: HepG2 Attagene CIS-FACTORIAL M06 internal marker reporter; actives raise or lower the signal
How it was run: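 Internal background marker within multiplexed cis-reporter HepG2 system. Cells transiently transfected, dosed 24 h; reporter mRNA measured by RT-PCR, HpaI digestion and capillary electrophoresis. Bidirectional fit relative to DMSO.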

[5] = target: Hypoxia-inducible factor 1-alpha (Homo sapiens) (UniProt Q16665); test: ATG_HIF1a_CIS: Attagene CIS-FACTORIAL HepG2 Assay for human Hypoxia Inducible Factor 1 (HIF1A) (AID 2282951); settings: HepG2 Attagene cis-factorial HIF1a reporter transcription; actives raise or lower the signal
How it was run: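 HepG2, transient cis-reporter library, 24 h dosing. RNA → RT (oligo dT) → PCR → 6-FAM primer extension → HpaI → CE. Bidirectional curve fit vs DMSO.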

[6] = target: Hepatocyte nuclear factor 6 (Homo sapiens) (UniProt Q9UBC0); test: ATG_HNF6_CIS: Attagene CIS-FACTORIAL HepG2 Assay for human Hepatocyte Nuclear Factor 6 (HNF6) (AID 2282952); settings: HepG2 Attagene cis-factorial HNF6 reporter transcription; actives raise or lower the signal
How it was run: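 Cells are HepG2 carrying transiently transfected cis-promoter reporter units. Treatment lasts 24 h, after which reporter transcripts are reverse-transcribed, amplified, FAM-labelled and sized by capillary electrophoresis. DMSO serves as baseline.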

[7] = target: Heat shock factor protein 1 (Homo sapiens) (UniProt Q00613); test: ATG_HSE_CIS: Attagene CIS-FACTORIAL HepG2 Assay for human Heat Shock Transcription Factor 1 (HSE) (AID 2282953); settings: HepG2 HSE cis-reporter, Attagene RNA transcription; actives raise or lower the signal
How it was run: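 HepG2 cells transfected with cis-promoter reporter units sensing endogenous transcription factor activity; reporter mRNA quantified 24 h post-dose by RT-PCR and capillary electrophoresis of 6-FAM-labelled products. Bidirectional fitting against DMSO.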

[8] = ATG_MRE_CIS: Attagene CIS-FACTORIAL HepG2 Assay for human Metal Responsive Element (MRE) (AID 2282954); settings: HepG2 MRE cis-reporter transcription, Attagene multiplex; actives raise or lower the signal
How it was run: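 HepG2 cells transiently transfected with cis-element-driven reporter units; mRNA measured 24 h after dosing. Reporter transcripts quantified by RT-PCR, FAM labelling, HpaI digestion and capillary electrophoresis; bidirectional fit versus DMSO.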

[9] = ATG_PBREM_CIS: Attagene CIS-FACTORIAL HepG2 Assay for human Phenobarbital-responsive Enhancer Module (PBREM) (AID 2282955); settings: HepG2 PBREM cis-reporter, Attagene multiplexed transcription; actives raise or lower the signal
How it was run: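 HepG2, transient MRTU transfection, 24 h dosing; RNA → oligo(dT) RT → PCR → 6-FAM extension → HpaI → CE. Bidirectional fit vs DMSO.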

[10] = target: Bile acid receptor (Homo sapiens) (UniProt Q96RI1); test: ATG_IR1_CIS: Attagene CIS-FACTORIAL HepG2 Assay for human Nuclear Receptor Subfamily 1 Group H Member 4 (NR1H4), IR1 submotif (AID 2282946); settings: IR1 reporter transcription, actives raise or lower the signal
How it was run: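 HepG2 cells transiently transfected with multiple cis-promoter-driven reporter units to measure endogenous transcription factor activity; 24 h exposure. Reporter mRNA read by RT-PCR, FAM labelling, HpaI digestion and capillary electrophoresis. Bidirectional fit versus DMSO.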

Measured: AC50

Sequence of Hypoxia-inducible factor 1-alpha (Homo sapiens) (Q16665 whole entry, looked up): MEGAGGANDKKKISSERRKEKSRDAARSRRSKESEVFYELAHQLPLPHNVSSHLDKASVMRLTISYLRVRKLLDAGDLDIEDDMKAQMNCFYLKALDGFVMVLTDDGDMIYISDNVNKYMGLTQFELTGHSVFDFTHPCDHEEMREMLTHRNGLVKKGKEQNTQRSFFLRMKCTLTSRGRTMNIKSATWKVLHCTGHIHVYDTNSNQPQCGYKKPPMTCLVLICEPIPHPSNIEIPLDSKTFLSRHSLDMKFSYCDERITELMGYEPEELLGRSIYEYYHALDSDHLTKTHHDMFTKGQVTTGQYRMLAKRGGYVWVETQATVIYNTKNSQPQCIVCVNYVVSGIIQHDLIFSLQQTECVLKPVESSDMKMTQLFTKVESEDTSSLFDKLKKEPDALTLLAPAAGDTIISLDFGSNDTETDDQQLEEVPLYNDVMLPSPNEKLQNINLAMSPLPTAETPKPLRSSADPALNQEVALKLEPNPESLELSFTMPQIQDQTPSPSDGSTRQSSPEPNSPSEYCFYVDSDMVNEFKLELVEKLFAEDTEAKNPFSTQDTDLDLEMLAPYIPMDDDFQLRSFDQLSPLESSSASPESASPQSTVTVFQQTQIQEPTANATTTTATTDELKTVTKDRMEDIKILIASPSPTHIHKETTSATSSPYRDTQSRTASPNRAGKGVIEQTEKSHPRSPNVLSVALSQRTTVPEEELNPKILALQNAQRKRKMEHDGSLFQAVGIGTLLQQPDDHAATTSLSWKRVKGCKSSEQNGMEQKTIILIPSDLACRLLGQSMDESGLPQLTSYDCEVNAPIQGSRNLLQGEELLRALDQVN
Sequence of Hepatocyte nuclear factor 6 (Homo sapiens) (Q9UBC0 whole entry, looked up): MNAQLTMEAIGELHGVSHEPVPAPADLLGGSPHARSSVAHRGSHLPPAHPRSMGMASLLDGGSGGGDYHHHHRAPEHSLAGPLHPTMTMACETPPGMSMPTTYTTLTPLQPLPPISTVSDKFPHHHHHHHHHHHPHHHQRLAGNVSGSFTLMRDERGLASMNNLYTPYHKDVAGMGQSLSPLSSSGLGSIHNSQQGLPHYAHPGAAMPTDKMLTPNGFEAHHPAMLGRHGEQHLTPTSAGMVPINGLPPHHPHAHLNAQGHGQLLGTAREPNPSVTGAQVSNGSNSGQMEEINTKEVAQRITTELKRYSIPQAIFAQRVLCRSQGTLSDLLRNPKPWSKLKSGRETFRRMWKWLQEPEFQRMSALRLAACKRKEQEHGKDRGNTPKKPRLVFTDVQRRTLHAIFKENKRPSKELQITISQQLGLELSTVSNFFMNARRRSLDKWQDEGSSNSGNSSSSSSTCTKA
Sequence of Bile acid receptor (Homo sapiens) (Q96RI1 whole entry, looked up): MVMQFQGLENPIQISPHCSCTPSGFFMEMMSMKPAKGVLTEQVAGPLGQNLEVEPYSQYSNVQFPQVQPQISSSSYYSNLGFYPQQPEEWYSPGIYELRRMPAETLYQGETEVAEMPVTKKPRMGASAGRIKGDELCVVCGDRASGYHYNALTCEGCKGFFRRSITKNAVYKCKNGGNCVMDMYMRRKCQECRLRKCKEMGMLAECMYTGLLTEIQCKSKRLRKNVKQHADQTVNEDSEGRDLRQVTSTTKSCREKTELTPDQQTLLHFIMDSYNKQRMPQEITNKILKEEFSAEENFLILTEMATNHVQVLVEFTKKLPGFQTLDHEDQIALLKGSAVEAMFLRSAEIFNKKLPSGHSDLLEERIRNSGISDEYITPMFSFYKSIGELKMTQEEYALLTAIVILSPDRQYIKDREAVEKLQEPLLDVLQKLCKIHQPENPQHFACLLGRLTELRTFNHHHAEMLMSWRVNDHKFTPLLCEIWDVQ
Sequence of Heat shock factor protein 1 (Homo sapiens) (Q00613 whole entry, looked up): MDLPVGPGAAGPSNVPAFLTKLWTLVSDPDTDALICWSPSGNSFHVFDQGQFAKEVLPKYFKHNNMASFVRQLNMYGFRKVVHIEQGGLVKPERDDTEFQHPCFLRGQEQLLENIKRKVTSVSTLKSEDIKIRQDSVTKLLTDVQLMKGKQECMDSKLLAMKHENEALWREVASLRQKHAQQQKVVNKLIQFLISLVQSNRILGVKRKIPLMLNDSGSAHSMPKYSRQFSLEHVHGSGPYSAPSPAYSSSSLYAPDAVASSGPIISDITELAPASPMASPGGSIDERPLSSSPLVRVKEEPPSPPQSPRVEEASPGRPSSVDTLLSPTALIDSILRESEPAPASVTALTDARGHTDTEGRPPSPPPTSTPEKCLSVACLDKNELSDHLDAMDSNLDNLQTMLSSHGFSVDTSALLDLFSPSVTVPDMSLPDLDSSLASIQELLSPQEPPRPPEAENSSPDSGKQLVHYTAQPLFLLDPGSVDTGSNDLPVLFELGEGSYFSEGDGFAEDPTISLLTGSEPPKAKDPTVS

CNCc1ccc(NC(=O)c2c[nH]c3c2C(=O)CCC3)cc1
inactive: [1] | [3] | [4] | [5] | [6] | [7] | [8] | [9]
active: [2] 71.1 µM

CCn1nc(Cc2ccccc2)cc1C1CCN(C[C@H]2C[C@H](N(C)[C@@H](C(=O)O)C(C)C)C[C@@H]2c2cccc(F)c2)CC1
inactive: [1] | [3] | [4] | [6] | [7] | [8] | [9]
active: [2] 100 µM | [5] 26.6 µM

O=C1CCCCCN1
inactive: [10] | [2] | [3] | [4] | [5] | [6] | [7] | [8] | [9]

CNS(=O)(=O)c1cc(C(=O)N2CCC(CCN3C4CCC3CC(n3c(C)nc5ccccc53)C4)(c3cccc(F)c3)CC2)c(Cl)cc1F (centres undefined)
active: [10] 3.85 µM | [2] 8.05 µM
inactive: [4] | [5] | [6] | [7] | [8]

O=c1[nH]c2ccc(S(=O)CCN3CCC(Cc4ccc(F)cc4)CC3)cc2o1 (centres undefined)
active: [8] 155 µM
inactive: [1] | [2] | [3] | [4] | [5] | [6] | [7] | [9]

CCC(C)(C)C(=O)O[C@H]1C[C@@H](C)C=C2C=C[C@H](C)[C@H](CC[C@@H]3C[C@@H](O)CC(=O)O3)[C@H]21
inactive: [1] | [2] | [3] | [4] | [5] | [6] | [7] | [8] | [9]

Cc1ccc(N)cc1O
inactive: [1] | [2] | [3] | [4] | [5] | [6] | [7] | [8] | [9]

Nc1ccc(Nc2ccccc2)cc1
inactive: [1] | [2] | [3] | [4] | [5] | [6] | [7] | [8] | [9]

CCOC(=O)CC(CC(=O)OCC)(OC(C)=O)C(=O)OCC
inactive: [10] | [2] | [4] | [5] | [6] | [7] | [8] | [9]

Cc1c(-c2cccnc2)c2ccccc2n1CCCCC(=O)O
inactive: [10] | [2] | [4] | [5] | [6] | [7] | [8] | [9]

CCCC(=O)OCC
active: [5] 0.171 µM
inactive: [1] | [2] | [3] | [4] | [6] | [7] | [8] | [9]

O=C(CCCCCCCCc1cccnc1)N1CCC(C=C(c2ccccc2)c2ccccc2)CC1
inactive: [1] | [3]
active: [2] 16.7 µM | [4] 59.8 µM | [5] 1.37 µM | [6] 23.9 µM | [7] 15.9 µM | [8] 2.78 µM

CCCCCCCCCCCCc1ccccc1
inactive: [10] | [2] | [4] | [5] | [6] | [7] | [8] | [9]

Nc1cccc(N)c1
inactive: [10] | [2] | [4] | [5] | [6] | [7] | [8] | [9]

O=C(O)c1cccc(Oc2ccccc2)c1
inactive: [1] | [2] | [3] | [4] | [5] | [6] | [7] | [8] | [9]

C=CCCCCCCCCC(=O)O
inactive: [1] | [2] | [3] | [4] | [5] | [6] | [7] | [8]

CC/C(=C\C(=N/O)C(N)=O)C(C)[N+](=O)[O-] (centres undefined)
inactive: [1] | [2] | [3] | [4] | [5] | [6] | [7] | [8] | [9]

CCCCCCc1ccc(O)cc1O
inactive: [1] | [3] | [4] | [6] | [7] | [9]
active: [2] 55.7 µM | [5] 50.7 µM | [8] 54.1 µM

Cn1c(=O)c2c(ncn2C)n(C)c1=O
inactive: [1] | [2] | [3] | [4] | [5] | [6] | [7] | [8] | [9]

O=C(O)c1cccc(N(Cc2cccnc2)c2ccc(OC(F)F)c(OC(F)F)c2)c1
inactive: [2] | [4] | [5] | [6] | [7] | [8] | [9]

C=CC(=C)CCC=C(C)C
inactive: [1] | [2] | [3] | [4] | [5] | [6] | [7] | [8] | [9]
